Screening results from PubChem BioAssay.
This is a sample that favours compounds with a hit; in the whole collection about 3.3% have one here.
p47phox inh: p47phox/p22phox peptide binding inhibitors, primary screen, biochemical, uHTS, NADPH oxidase regulatory subunit; fluorescence polarization, 2 h; inhibition, % at 24.7 µM; 0.53% of 220,000 active; AID 1274, 2008;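 also: 0% = p47phox with labelled peptide and 100% = labelled peptide alone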
Target sequence (P14598 whole entry, looked up): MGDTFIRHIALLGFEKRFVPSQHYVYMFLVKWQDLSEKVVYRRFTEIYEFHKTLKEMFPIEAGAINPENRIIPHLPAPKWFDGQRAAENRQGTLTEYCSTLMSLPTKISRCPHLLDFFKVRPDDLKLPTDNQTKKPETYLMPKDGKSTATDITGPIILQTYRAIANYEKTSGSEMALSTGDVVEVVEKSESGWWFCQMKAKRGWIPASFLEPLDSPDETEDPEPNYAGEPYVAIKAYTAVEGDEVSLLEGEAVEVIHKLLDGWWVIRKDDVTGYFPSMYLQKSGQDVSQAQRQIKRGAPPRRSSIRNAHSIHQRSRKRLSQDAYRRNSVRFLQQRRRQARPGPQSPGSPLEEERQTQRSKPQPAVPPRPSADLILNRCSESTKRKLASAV
eIF4E-4G inh: eIF4E–eIF4G protein interaction inhibitors, primary screen, biochemical, uHTS, TR-FRET, eIF4GI fragment. Eukaryotic translation initiation factor 4E (Mus musculus) + Eukaryotic translation …. TR-FRET eIF4E-eIF4GI(517-606) binding, 2 h. inhibition, % at 21.7 µM. 0.37% of 220,000 active. AID 782, 2007;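 also: 0% = full FRET control wells and 100% = background wells lacking eIF4GI fragment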
Mcl1 Bid PPI: Mcl-1/Bid binding inhibitors, primary screen, biochemical, TR-FRET, 1536-well | Induced myeloid leukemia cell differentiation protein Mcl-1 (Homo sapiens), Q07820 | TR-FRET Mcl-1/Bid-Dy647 peptide binding | inhibition, % at 21.7 µM | 0.97% of 220,000 active | AID 1021, 2008;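 active = compounds that cut the binding signal by more than half at the single screening dose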;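 also: His-tagged Mcl-1 with europium anti-His antibody binding Bid BH3 peptide; 0% = Mcl-1 plus peptide wells and 100% = peptide-only wells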
Mcl-1 Bim block: inhibitors of Bim peptide binding to Mcl-1, primary screen, biochemical, bead-based flow cytometry, multiplex. Bim peptide-Mcl-1 binding. inhibition, % at 10 µM. 0.1% of 190,000 active. AID 1009, 2008; in the data active = inhibition above about 40%;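 also: 0% = no compound tracer wells and 100% = peptide blocker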
Mcl1 Noxa PPI: Mcl-1/Noxa binding inhibitors, primary screen, biochemical, TR-FRET, 1536-well. 1.5% of 220,000 active. AID 1022, 2008. inhibition, % at 21.7 µM. Induced myeloid leukemia cell differentiation protein Mcl-1 (Homo sapiens), Q07820. TR-FRET Mcl-1/Noxa peptide binding, 2 h;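 active = compounds that cut the protein-peptide binding signal by more than 50% relative to plate controls in a single-dose test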;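 also: His-tagged Mcl-1 with rhodamine Noxa BH3 peptide and terbium anti-His antibody; 0% = Mcl-1 plus Noxa peptide wells and 100% = peptide-only wells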
14-3-3 Bad inh: inhibitors of 14-3-3 zeta/Bad binding, primary screen, biochemical, TR-FRET, bovine 14-3-3 zeta; inhibition, % at 21.7 µM; 0.71% of 220,000 active; AID 781, 2007; TR-FRET 14-3-3zeta/Dy647-pBad peptide displacement, 1 h; 14-3-3 protein zeta/delta (Bos taurus), P63103;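 active = inhibition above about 70%, limit read from the data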;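 also: 0% = full 14-3-3 plus peptide FRET controls and 100% = background without 14-3-3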
Active calls of the source: *; / = no result shown; + = active, no number; [ ] = another dose, or the depositor's remark.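 The calls were made as follows, unless noted: active = inhibition above about 30% (limit read from the data); inactive = the rest.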

SMILES	p47phox inh	eIF4E-4G inh	Mcl1 Bid PPI	Mcl-1 Bim block	Mcl1 Noxa PPI	14-3-3 Bad inh
Cc1ccc(NC(=S)Nc2ccc3nc(-c4ccccn4)c(-c4ccccn4)nc3c2)cc1C	112*	-6	-45	-8	30	-4
Cc1ccc(/C=C/C(=O)N(Cc2cccs2)C2CCS(=O)(=O)C2)cc1 (centres undefined)	-6	-3	-17	/	-3	-5
O=C(COC(=O)CCCN=C1NS(=O)(=O)c2ccccc21)NC(=O)NC1CCCC1	-5	-3	-20	102*	12	-20
O=C(NCc1ccccc1)C(=O)NCC(c1ccco1)N1CCN(c2ccccc2F)CC1 (centres undefined)	59*	1	-45	-3	1	-7
CCCCCc1nnc(NC(=O)Cc2cccs2)s1	-37	-1	7	0	67*	-11
O=C(NCC1CCCO1)c1ccc(CSCc2cccc(F)c2)o1 (centres undefined)	-6	3	89*	-2	7	-13
Cc1ccccc1NCC(=O)N/N=C/C(Br)=C/c1ccccc1	-12	-4	90*	2	-3	-2
CNC[C@H](O)c1cccc(O)c1	-6	1	-4	-1	22	3
CCOc1ccc(N/C(=C(/C(Cl)=C(Cl)Cl)[N+](=O)[O-])n2cncn2)cc1	-11	4	77*	6	38	67
O=C(CSc1nncs1)NC(=O)NC1CCCC1	-12	-4	-12	0	6	3
Cc1ccc(Nc2nnc(SC3CCOC3=O)s2)c(C)c1 (centres undefined)	-2	0	-6	-3	-2	80*
CCNC(=O)COC(=O)c1cc(-c2ccc(OC)cc2)nc2ccccc12	-21	3	-6	-6	9	5
COc1ccc(-c2ccc(C#N)c(SCC(=O)Nc3sc4c(c3C#N)CCC4)n2)cc1OC	34*	24	73*	18	16	92*[fluorescence artefact?]
COc1ccc(NC(=O)CN(C)CC(=O)Nc2ccccc2SC)cc1	4	1	51*	-3	18	24
O=C(CN1C(=O)S/C(=C\C=C\c2ccccc2)C1=O)Nc1ccccc1C(=O)O	-29	-3	25	/	14	4
CC(C)c1ccc(/C=N/NC(=O)c2ccccn2)cc1	-6	55*	-37	/	-3	1
COc1ccc2oc(=O)c(/C(C)=N/Nc3nc(-c4cc(C)ccc4C)cs3)cc2c1	-44	-3	-18	-4	-13	-9
Cc1cc(C(=O)CN2C(=O)C(=O)N(CC(C)C)C2=O)c(C)n1-c1ccccc1F	-5	0	-33	-7	7	-19
COc1cc(-n2c(=O)c3ccccc3n(CC(=O)c3ccc(F)cc3)c2=O)cc(OC)c1OC	8	0	7	-2	-39	-7
CCOC(=O)C1CCCN(c2ccc(NC(=O)c3snc4c(=O)[nH]cnc34)cc2)C1 (centres undefined)	1	-7	-60	-3	63*	12
CCn1c(=O)c(C(=O)NCCNCCO)c(O)c2ccccc21	-87	/	52*	-1	11	/
N#Cc1c(Cl)c(Cl)c2nnc(-c3ccc(Br)cc3)n2c1Cl	-97	36*[fluorescence artefact?]	14	7	-40	95*[fluorescence artefact?]
CCCOC(=O)Nc1sc2c(c1C(N)=O)CCCC2	-5	2	-66	-3	9	-5
CCC(=O)Nc1ccccc1C(=O)OCc1ccc(C(=O)c2ccccc2)cc1	-10	2	-29	-3	-9	-3
Cc1cc([N+](=O)[O-])nn1Cc1ccc(C(=O)N/N=C/c2ccc(N(C)C)cc2)cc1	-5	6	-13	/	15	0
SMILES	p47phox inh	eIF4E-4G inh	Mcl1 Bid PPI	Mcl-1 Bim block	Mcl1 Noxa PPI	14-3-3 Bad inh
COCC(=O)NNS(=O)(=O)c1ccccc1[N+](=O)[O-]	-8	-16	-15	0	10	-1
COc1ccc(C(=O)CSc2ccc(-c3ccco3)nn2)cc1	-1	2	-10	-2	40	-5
Cc1nn(C(=O)c2ccco2)c(C)c1Br	-17	0	-12	-2	20	3
O=C(O)CCCNc1ccc(S(=O)(=O)Nc2ccccc2C(=O)O)cc1C(=O)O	-9	3	22	-4	60*	6
COc1ccc(/C=C/C(O)=C(\C#N)c2nnc(N3CCOCC3)n2-c2ccccc2)cc1OC	2	-2	10	1	9	-5
O=C(O)/C=C/c1cnc2ccccc2c1	0	1	-19	1	7	-15
CCOC(=O)c1cn(CC)c2ccc(S(=O)(=O)N3CC(C)CC(C)C3)cc2c1=O (centres undefined)	1	-5	54*	0	8	22
O=C(Cc1ccc(S(=O)(=O)N2CCOCC2)s1)Nc1ccc2c(c1)CCC2	-18	-4	-8	-1	-2	3
O=C(COc1ccc([N+](=O)[O-])cc1)Nc1nnc(-c2cccnc2)s1	-20	15	-11	/	69*	20
O=C(Nc1ccc(N2CCOCC2)cc1)Nc1ccc(Cl)c(Cl)c1	-22	7	-21	-131	82*	-11
CC(C)COC(=O)C1C(=O)CC(C)(O)C(C(=O)OCC(C)C)C1c1cccnc1 (centres undefined)	-5	3	-8	0	11	9
Cc1cc(O)c(/C=N/OCc2ccc(Cl)cc2Cl)c(=O)o1	-3	76*	-16	0	21	-7
CCN(CC)CCNC(=O)c1cc(-c2ccco2)nc2ccccc12	5	5	26	0	35	12
C#CCOCCOCCOCCNc1nc(N2CCN(C(=O)[C@H]([C@@H](C)CC)n3cc(CCCN=C(N)N)nn3)CC2)nc(N2CCN(C(=O)[C@H]([C@@H](C)CC)n3cc(CCCN=C(N)N)nn3)CC2)n1	10	2	62*	0	25	77*
CC(C)(CNC(=O)COc1ccccc1Cc1ccccc1)N1CCOCC1	/	2	4	0	11	-1
C=CCNC(=S)NNC(=O)CC12CC3CC(CC(C3)C1)C2	-10	-5	-44	/	-12	-6
Cc1ccc(OCC(=O)Nc2ccc(C)c(S(=O)(=O)N3CCCCC3)c2)c([N+](=O)[O-])n1	-6	-1	-5	-4	6	3
C=CCn1c(=NC(=O)c2ccc(S(=O)(=O)N3CCc4ccccc4C3)cc2)sc2cc(S(N)(=O)=O)ccc21	-12	8	46	-6	-146	30
O=C(C[n+]1ccccc1)Nc1ccc(Oc2ccccc2)cc1	-4	1	6	3	-7	-8
CCN1/C(=C\C=C2\C(=O)N(c3ccccc3)C(=S)N2C)Sc2ccccc21	23	-8	78*	-5	60*	95*
